# Inconclusive results are not listed. Calls of active or inactive are those of the source. The call rests on the fitted dose curve.
# Assay: qHTS assay to identify small molecule agonists of the AP-1 signaling pathway - cell viability counter screen (AID 1159525); further: nearly all actives have a fitted effect of over 55% in size
# Conditions: ME-180 (cervical carcinoma) AP-1-bla cells viability, ATP luminescence, 5 h; series mostly up to 76.8 µM
# Source text: National Center for Advancing Translational Sciences [NCATS]
# NIH Chemical Genomics Center [NCGC]
# U.S. Environmental Protection Agency [EPA]
# National Institutes of Environmental Health Sciences [NIEHS]
# National Toxicology Program [NTP]
# U.S. Food and Drug Administration [FDA]
# Activator protein-1 (AP-1), a transcription factor, plays an important role in tumor genesis by regulating genes involved in cell proliferation, differentiation, apoptosis, and angiogenesis. AP-1 activity is induced by a complex network of signaling pathways that involves extracellular signals, such as growth factors. The AP-1 protein complex formed from c-Fos and c-Jun binding to the AP-1 response element results in transcriptional activation of genes containing such elements within their promoter.
# Low molecular weight molecules have been discovered and developed to modulate various components of these signaling pathways, for example, MAP kinase inhibitors. However, many points of pathway modulation remain untested due to the lack of chemical probes making this signaling locus of general interest.
# Using a beta-lactamase reporter-gene under control of the AP-1 response element, a cell-based assay [CellSensor(TM) AP-1-bla ME-180 developed by Invitrogen Corp.] was used to measure EGF-induced signaling. The Tox21 10K library compounds were measured for their ability to positively modulate the action of EC50 EGF on reporter gene activity. Compounds were screened in a 15-pt titration series in 1536-well format. The cytotoxicity of the Tox21 compound library against this cell line was tested in parallel by measuring the intra cellular ATP content in the same wells.
# Tox21 Assay Protocol Summary:
# 2500 cells/5uL in Opti-MEM medium containing 0.5% dialyzed FBS, 0.1 mM NEAA, 1 mM sodium pyruvate and 10 mM HEPES was dispensed into 1536-well black wall/clear bottom plates using a Multidrop dispenser and cells were cultured at 37 degrees Celsius overnight. Next day 23 nL of compounds dissolved in DMSO, positive controls or DMSO were delivered to each well using a pin tool. The plates were incubated at 37 degrees Celsius for 5 hours. 1 uL of LiveBLAzerTM B/G FRET substrate (Solution A+B+C+D) was added to each well using a Flying Reagent Dispenser. After incubated at room temperature for 2.5 hours the plates were measured on an EnVision plate reader at Excitation 405nm, Emission1=460nm and Emission 2=530nm. The %Activity was determined from the ratio of 460nm/530nm.
# After the plates were read for Beta-Lactamase assay on Envision; 3 ul Cell Titer Glo (Promega) was added to measure the cytotoxicity and the plates were then incubated at RT in dark for 30 min. The luminescence was read on ViewLux (Perkin Elmer, Shelton, CT) using 6 sec exposure. ViewLux data was expressed as relative luminescence units.
# For primary data analysis, raw plate reads for each titration point were first normalized relative to […] EGF control (100%) and DMSO only wells (basal, 0%).
# For primary data analysis for viability assay, raw plate reads for each titration point were first normalized Tetra n-octyl ammonium bromide control (-100%) and DMSO (control, 100%).
row,SMILES,outcome
1,O=C(O)c1ccccc1-n1cc(C(=O)O)c(=O)c2cc(Nc3c(F)cc(F)cc3Cl)c(Cl)cc21,inactive
2,COc1ccc(/C(C)=C/C(=O)O)c(OC)c1,inactive
3,CC1(C)[C@@H]2CC[C@]3(C2)[C@@H]1C(=O)CCC3(C)C,inactive
4,CCCCCCCCCCCCSC#N,inactive
5,Nc1ccc(-c2ccc(F)cc2)cc1,inactive
6,O=[N+]([O-])c1cccc(I)c1,inactive
7,CC(=O)c1ccc(Cl)c(Cl)c1Cl,inactive
8,CC(O)C(C)O (stereo not given),inactive
9,C=CC(=O)OCCCCCCCCCC,inactive
10,C=CC(C)(O)CC/C=C(/C)CCC=C(C)C (stereo not given),inactive
11,COC(=O)C(C)(C)C,inactive
12,CCC(=O)O[C@@H]1C[C@H]2CC[C@]1(C)C2(C)C,inactive
13,O=C(Cl)c1ccc(F)c(Cl)c1,inactive
14,Cc1cc(SC2=C(O)C[C@@](CCc3ccc(N)cc3)(C(C)C)OC2=O)c(C(C)(C)C)cc1CO,inactive
15,Clc1cc(Cl)c2c(c1)N=C1CCCCCN1C2,inactive
16,CCC(C)CCCC(C)(C)O (stereo not given),inactive
17,N#C[C@@H]1CC(F)(F)CN1C(=O)CNC1CC2CCC(C1)N2c1ncccn1 (stereo not given in full),inactive
18,NC(=O)c1ccccc1,inactive
19,CC(C)(C)NCC(O)COc1ccc(NC(=O)NC2CCCCC2)cc1 (stereo not given),inactive
20,C/C=C1\[C@H]2C=C(C)C[C@]1(N)c1ccc(=O)[nH]c1C2,inactive

row,SMILES,outcome
1,CC(C)Oc1ccccc1O,inactive
2,O=Cc1ccc(Cl)c([N+](=O)[O-])c1,inactive
3,CC1(COc2ccc(CC3SC(=O)NC3=O)cc2)CCCCC1 (stereo not given),inactive
4,Cc1ccc(Cl)c(OCC(O)CNC(C)(C)C)c1 (stereo not given),inactive
5,COc1ccc(CN(CCN(C)C)c2ncccn2)cc1,inactive
6,CCCCCCCCS,inactive
7,O=C(OCCCCCOC(=O)c1ccccc1)c1ccccc1,inactive
8,O=C(O)c1cc(C(=O)O)cc([N+](=O)[O-])c1,inactive
9,CCOc1ccc(NC(C)=O)cc1N,inactive
10,Cc1c(Cl)cccc1Nc1ccccc1C(=O)O,inactive
11,C1=COCCC1,inactive
12,CCOc1ccc2c(c1)C(C)CC(C)(C)N2 (stereo not given),inactive
13,C=C(C)C(=O)OCCCCCCCCCCOC(=O)C(=C)C,inactive
14,O=C(Nc1ccccc1)c1cc([N+](=O)[O-])ccc1Cl,inactive
15,O=C(O)c1cccnc1Nc1cccc(C(F)(F)F)c1,inactive
16,C[C@@H](O)[C@H]1C(=O)N2C(C(=O)O)=C(S[C@@H]3CN[C@H](CNS(N)(=O)=O)C3)[C@H](C)[C@H]12,inactive
17,CCCN(C1CCN(C(=O)C2CCNCC2)CC1)[C@@H]1CCc2ccc(OC)cc2C1,inactive
18,CCc1ccc2c(c1)C(=O)c1ccccc1C2=O,inactive
19,CCC(C(=O)O)c1ccc(N2Cc3ccccc3C2=O)cc1 (stereo not given),inactive
20,CCCCC(CC)COCCC#N (stereo not given),inactive

# — PubChem BioAssay (Tox21)
